Compound activity: PubChem BioAssay, National Center for Advancing Translational Sciences (NCATS)
Sampled rows, rich in hits. Any-hit rate of the full collection: about 8.8%.
HT1080-NT tox = kills 2HG-producing HT-1080-NT fibrosarcoma cells; HT-1080-NT fibrosarcoma viability, CellTiter-Glo ATP luminescence, 48 h; Potency, µM (highest dose often 46.1 µM), for the others: at the highest dose activity, negative = less viability, hits mostly cytotoxic; 1.6% of 360,000 active;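 also: NT is the 2HG producing partner of a matched IDH1 knockdown line; potency is read from the fitted curve at half-maximal effect; 0% = DMSO-treated cells and -100% = media-only wells without cells; nearly all actives have a fitted effect of over 55% in size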
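750 cells/well, RPMI + 5% FBS; 2 h settle, compound pin-transfer, 48 h at 37 degrees C. CellTiter-Glo 10 min RT, luminescence. Normalized to DMSO and media-only wells.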
HT1080 IDH1KD tx = kills HT-1080 cells with IDH1 knockdown | Potency, µM (doses to about 46.1 µM), for inactives: at the highest dose activity, negative = toxicity, actives largely listed as cytotoxic | HT-1080 IDH1 knockdown viability, ATP luminescence, 48 h | 2% of 360,000 active | AID 686971;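 also: potency is read from the fitted curve at half-maximal effect; 0% = DMSO wells and -100% = cell-free medium wells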
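HT-1080-IDH1KD cells (IDH1 knocked down), 750/well in RPMI with 5% FBS, treated with compound 48 h at 37 degrees C. Viability by CellTiter-Glo luminescence, normalised to DMSO and no-cell wells; concentration-response curves classed.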
KB-3-1 cytotox = kills parental KB-3-1 adenocarcinoma cells. KB-3-1 viability, CellTiter-Glo ATP luminescence, 72 h. Potency, µM (titrated, usually from 46.1 µM), most hits filed as cytotoxic. 1.4% of 400,000 active. AID 1347075; also: potency is read from the fitted curve at half-maximal effect; nearly all actives have a fitted effect of over 60% in size
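Cytotoxicity measured as CellTiter-Glo luminescence after 72 h at 37 C. Compound titrations were pinned onto drug-naive KB-3-1 parental adenocarcinoma cells grown in DMEM with 10% FBS, and normalized data fitted to concentration-response curves.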
IL-1B inflam inh = inhibitors of inflammasome signaling (IL-1 beta secretion); 4.7% of 360,000 active; activity change, % at 57.5 µM; THP-1 LPS/ATP IL-1B secretion, AlphaLISA, 16 h; active compounds read low; in the data active = activity change below about -50%; inconclusive = mostly about -30% to -49%
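THP-1 cells pretreated 1 hr with compounds (up to 57.5 uM final), then stimulated with LPS (250 ng/mL final) plus ATP (1.25 mM final); secreted IL-1B measured by AlphaLISA after 16 hr, decreased signal indicating inhibition.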
KB-V1 MDR tox = KB-V1 MDR subline cytotoxicity | KB-V1 MDR cells viability, CellTiter-Glo, 72 h | Potency, µM (highest dose often 46.1 µM), actives largely listed as cytotoxic | 3.4% of 400,000 active | AID 1347076; also: potency is read from the fitted curve at half-maximal effect; nearly all actives have a fitted effect of over 60% in size
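Compound-treated KB-V1 multidrug-resistant cells, 72 h, 37 degrees C; viability by CellTiter-Glo. Fitted qHTS curves give the values.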
The depositor's hits bear a star; i = inactive; ? = inconclusive; . = no result shown; ! = not active in a repeat; [ ] = dose if it differs, or a comment. Unless noted, calls follow the shape of the dose curve; as a rule, active = well fitted curve in the direction sought with a large enough effect; inconclusive = small, poorly fitted or top-dose-only effect, or another doubt; inactive = no such curve, though single readings can be large; an effect the other way counts as inactive or inconclusive. Unless noted, % is scaled to controls: 0 for no effect and ±100 for the full control effect.

SMILES | HT1080-NT tox | HT1080 IDH1KD tx | KB-3-1 cytotox | IL-1B inflam inh | KB-V1 MDR tox
CCOC(=O)[C@]12Cc3ccccc3[C@H]1N(C(C)C)C(=O)c1ccccc12 | ? | 21µM* | 21µM* | -116* | i
Cc1sc2c(c1C)C(c1cccs1)=NCC(=O)N2CC(=O)NCc1cccs1 | 5% | -6% | i | ? | ?
COc1ccc(-n2c(/C=C/c3ccc(O)c(O)c3)nc3ccccc3c2=O)cc1 | -11% | -9% | i | ? | i
CN1CCCC2c3ccccc3CCC21 (stereo not drawn) | 8% | 2% | ? | 20 | i
O=c1oc2ccccc2n1CSC1=NCCS1 | ? | ? | ? | -107* | ?
O=C1NC(=O)C2(Cc3ccccc3N3CCOCC32)C(=O)N1c1ccccc1 (stereo not drawn) | ? | 18µM* | ? | 36 | ?
O=C(COc1cccc(C(F)(F)F)c1)Nc1ccc(S(=O)(=O)N2CCCC2)cc1 | 0%[9.24 µM] | ? | i | -21 | i
Cc1nnc(NC(=O)c2cccn(Cc3ccc(Cl)cc3)c2=O)s1 | . | . | i | . | i
NC1=C(Br)C(=O)c2ccccc2C1=O | 26µM* | 21µM* | ? | -8 | 12µM*
C=CCN(CC=C)C(=O)CCN1CC1C (stereo not drawn) | 6% | 1% | i | -9 | i
CC(N)Cc1cn(Cc2ccccc2)c2ccccc12 (stereo not drawn) | ? | ? | 23µM* | -90* | ?
NC(=O)c1cn(C2OC(CO)C(O)C2O)c2ncnc(N)c12 (stereo not drawn) | 0.33µM* | 0.12µM* | 0.021µM* | -81*! | 0.0073µM*!
CN1CCC2(CC1)c1ccccc1-c1ccccc12 | -8% | -15% | i | -67* | i
OC1(c2ccc(Cl)cc2)CCN(Cc2c[nH]c3ccccc23)CC1 | 18µM* | 18µM* | i | ? | i
COC(=O)C1=C(c2cccc(C#N)c2)C[C@@H]2CC[C@H]1N2C(=O)NC1CCCCC1 | -5% | -2% | i | 4 | i
O=Cc1cn(Cc2c(F)cccc2Cl)nc1-c1ccccc1 | -18% | -12% | i | -12 | i
O=c1[nH]c2ccccc2n1C1CCN(C(CCc2ccccc2)c2nnnn2C2CCCCC2)CC1 (stereo not drawn) | 9% | 16% | ? | -61* | ?
COC(=O)[C@H]1[C@H]2C[C@@H]3c4[nH]c5cc(OC)ccc5c4CCN3C[C@H]2C[C@@H](OC(=O)/C=C/c2cc(OC)c(OC)c(OC)c2)[C@@H]1OC | ? | ? | i | 50 | i
C1CN(P2(N3CC3)=NP(N3CC3)(N3CC3)=NP(N3CC3)(N3CC3)=N2)CCO1 (stereo not drawn) | 11% | 5% | i | -4 | i
CCN1C[C@@]2(COC)C3[C@@H](OC)[C@H]4[C@@H]1[C@@]3(C1C[C@@]3(O)[C@H](OC(=O)c5ccccc5)C1[C@]4(OC(C)=O)[C@@H](O)[C@H]3OC)[C@@H](OC)C[C@H]2O (stereo partly drawn) | 18% | 11% | i | -10 | i
COC(=O)C1=C(c2cc3ccccc3s2)C[C@@H]2CC[C@H]1N2C(=O)N1CCCCC1 | ? | 8.2µM* | 26µM* | 16 | ?
Cc1ccc(-c2cc(-c3ccc(C)cc3)[n+](-c3ccc(C(=O)O)cc3)c(-c3ccc(C)cc3)c2)cc1 | ? | -9% | i | -9 | i
C[C@@H]1O[C@@H](O[C@@H]2C=C3CC[C@@H]4[C@@H](CC[C@]5(C)[C@H](c6ccc(=O)oc6)CC[C@@]45O)[C@@]3(C)CC2)[C@H](O)[C@H](O)[C@H]1O | . | . | 0.012µM* | . | 0.92µM*
CCN(CCCl)c1cc(CN(C)C)cc(NC(=O)c2ccc(C(=O)Nc3cc(CN(C)C)cc(N(CC)CCCl)c3)cc2)c1 | 7.3µM* | 2.9µM* | 0.52µM* | -94* | i
CCOP(=O)(OCC)C(O)c1ccc(N(C)C)cc1 (stereo not drawn) | 19% | 20% | i | -11 | i
SMILES | HT1080-NT tox | HT1080 IDH1KD tx | KB-3-1 cytotox | IL-1B inflam inh | KB-V1 MDR tox
CCN(CC)c1ccc(CNCCc2ccccc2F)cc1 | 16µM* | 18µM* | ? | -92* | 21µM*
COc1cc(C)c(CN2CCN(c3ccccc3)CC2)cc1C | -7% | -8% | i | -4 | 13µM*
CN(C)C(Cc1ccccc1)C(=O)c1c[nH]c2ccccc12 (stereo not drawn) | -16% | -24% | i | -30 | i
CNCC(O)c1cc(OCc2ccccc2)c(OCc2ccccc2)cc1F (stereo not drawn) | . | . | ? | . | 18µM*
O=c1[nH]c(=S)n(-c2ccc(Cl)cc2)c(O)c1/C=N/N1CCOCC1 | -2% | 0% | i | 0 | i
CCOC(=O)c1c(C=O)c2ccccc2n1Cc1ccccc1 | 0% | 2% | ? | 45 | 21µM*
C[C@]12CC[C@H](O)CC1=CCC1C2CC[C@@]2(C)C1C[C@@H]1CC(=O)O[C@@H]12 (stereo partly drawn) | 0% | -5% | i | 58 | i
N#Cc1ccccc1Cn1cc(C(=O)c2ccccc2F)c2ccccc21 | 0% | -1% | i | -4 | 2.3µM*
CCc1ccc(N2C(=O)NC(=O)C(CCc3ccncc3)(CCc3ccncc3)C2=O)cc1 | 4% | 10% | i | 8 | i
COC(=O)C1=C(c2ccc(-c3ccccc3)c(F)c2)C[C@@H]2CC[C@H]1N2C(=O)N1CCOCC1 | -8% | -6% | 18µM* | ? | i
Cn1cc[n+](C)c1P(=S)(c1ccccc1)c1ccccc1 | -1% | 4% | i | 2 | i
Cn1c(=O)oc2cc(NC(=O)CCl)ccc21 | ? | ? | ? | -80* | ?
C[C@H](CO)N1C[C@H](C)[C@@H](CN(C)Cc2ccc(-c3ccccc3)cc2)Oc2c(NC(=O)c3ccncc3)cccc2C1=O | ? | -22% | ? | -22 | i
O=C1NCN(c2ccccc2)C12CCN(CCCC(c1ccc(F)cc1)c1ccc(F)cc1)CC2 | 8.2µM* | 9.2µM* | ? | -16 | ?
CCOc1cc2c(cc1OCC)-n1cccc1C(c1ccccc1OC)NC2 (stereo not drawn) | -19% | -16% | i | -85* | ?
O=C1NC(=O)N(Cc2ccc(F)cc2)C(=O)/C1=C/c1cccs1 | ? | ? | i | -101* | i
CCOP(=O)(OCC)c1cccc(P(=O)(c2ccccc2)c2ccccc2)c1O | ? | -7% | i | 55 | i
C=C1C(=O)OC2CC(C)C3C=CC(=O)C3(C)C(O)C12 (stereo not drawn) | 1.8µM* | 0.82µM* | 3.3µM* | -101* | 3.7µM*
CCOC(=O)c1c(C)n(CC(O)CN2CCOCC2)c2cc(Br)c(OC)cc12 (stereo not drawn) | -25% | 1% | i | -24 | i
CC(=O)Nc1ccccc1C(=O)OCc1ccc(C(=O)c2ccccc2)cc1 | ? | ? | ? | -55* | 6.5µM*
